Test results reported in PMC6212790, “How bacterial xenogeneic silencer rok distinguishes foreign from self DNA in its resident genome”.
The full ranking holds about 33,000 sequences; the median of “e-score” is about -0.038, and the highest 2% start at about 0.33. The list comes from a sample in which the highest values are over-represented; it also holds similar and randomly drawn sequences.

Target: T1, GST-Rok-C97-191 (Bacillus subtilis subsp. subtilis str. …, UniProt O34857 97-191)
T1 sequence: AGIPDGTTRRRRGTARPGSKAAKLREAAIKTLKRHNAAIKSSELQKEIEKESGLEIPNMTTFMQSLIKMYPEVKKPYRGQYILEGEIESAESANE
Test: protein binding microarray; Rok is a gene silencer of Bacillus subtilis; high values mean tight binding
Settings: protein: recombinant; tags: GST (pTH5325, pDEST15-Magic modified); dsDNA, one strand shown
Outline: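 Every oligonucleotide joins a 25-mer constant primer to a 35-mer variable part drawn from a de Bruijn sequence of order 10, so each non-palindromic 8-mer appears at least 32 times and each palindromic 8-mer 16 times. The preference for every 8-mer is reported as a unitless, rank-based enrichment score (E-score). This score spans 0.5 for the most favored 8-mer to −0.5 for the most disfavored.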

Row | Sequence | binding signal [E-score]
1 | AAGTATTA | 0.349
2 | CATATAAA | 0.138
3 | AGGGACCA | -0.0833
4 | CAGTAACA | 0.114
5 | TGTAAAAA | 0.34
6 | CGTCCCAA | -0.181
7 | ATTAACTA | 0.367
8 | CATCTAAA | 0.111
9 | AGTAGAAA | 0.448
10 | ATTTAATG | 0.105
11 | GCCGCGCA | -0.14
12 | GAGTATTA | 0.187
13 | GGAAATTA | 0.28
14 | ACTATCTC | 0.263
15 | AACCATAA | 0.0116
16 | GCTACCAC | 0.0411
17 | CGACCAAC | -0.152
18 | GATAGATC | 0.268
19 | CATATTTA | 0.282
20 | AAATAGAG | -0.0395
21 | AATGTACG | 0.155
22 | CAATACTA | 0.217
23 | GACTTCTA | 0.111
24 | AAAAAATA | 0.323
25 | ATAGGTTA | 0.162

Row | Sequence | binding signal [E-score]
26 | AACGTCGC | 0.0434
27 | CTCGGAGC | 0.0375
28 | CTATAGAA | 0.283
29 | CCTACAGA | 0.064
30 | CTGGTATA | 0.205
31 | CCATAGCA | -0.0019
32 | AAGCTGTC | 0.0421
33 | CGTAAGTA | 0.16
34 | ATATACTA | 0.436
35 | ACCTGGCA | -0.0345
36 | CGATAGAC | 0.063
37 | AGCTCGCA | -0.0853
38 | TACTTCTA | 0.374
39 | CATGAATG | -0.00652
40 | ACTACTCG | 0.159
41 | CGTTCTAG | 0.22
42 | ACCTACTG | 0.238
43 | GATATACA | 0.175
44 | ATTAGTTG | 0.118
45 | TCCGGAGA | -0.0285
46 | ATAGTAGC | 0.378
47 | AGGCCAAT | -0.176
48 | CGTATATA | 0.258
49 | AAATAGAT | 0.343
50 | CGTAACTC | 0.0679

Row | Sequence | binding signal [E-score]
51 | CTTTAACA | 0.072
52 | AAGCGAGT | -0.052
53 | AAAGGGTT | -0.0515
54 | CATAATAG | 0.136
55 | GTAGTAGA | 0.368
56 | TAACGGTA | 0.278
57 | GAGATATA | 0.301
58 | ATCCGTCC | -0.186
59 | CTTATTTC | 0.221
60 | ACAAATAC | 0.266
61 | ATTTGTAA | 0.203
62 | AAAACTTG | -0.0585
63 | GAGGTAGA | 0.334
64 | ATGATAGG | 0.0735
65 | TACATACA | 0.253
66 | CAGTAGTA | 0.362
67 | CCTACCAC | 0.251
68 | AGAGTTTC | -0.0267
69 | GTTTTCAA | -0.105
70 | AATGTATG | 0.309
71 | ATCTACAT | 0.342
72 | GGTATATA | 0.406
73 | AGGTAGAT | 0.36
74 | CACAAGTG | -0.00102
75 | ATATAGGG | -0.00212

Row | Sequence | binding signal [E-score]
76 | AATTTCAG | 0.153
77 | AATATCTC | 0.28
78 | CGGTAGTA | 0.391
79 | GAGTGTAA | 0.0764
80 | AATAATAC | 0.335
81 | AAGCTTGC | -0.0667
82 | ATAGGTAA | 0.225
83 | CGAATATA | 0.245
84 | CCAATTAG | -0.111
85 | AGCGTAAG | -0.0539
86 | CGTAGCTA | 0.289
87 | TATAAAGA | -0.131
88 | CCTAATAC | 0.14
89 | CCTCTTCA | -0.193
90 | CATTAATA | 0.186
91 | GGCATACC | 0.00482
92 | AGCATAAA | 0.179
93 | TCATGGAA | -0.0558
94 | GCGATGAA | -0.0177
95 | ATATGTAG | 0.386
96 | GGCTAGTA | 0.115
97 | CATCTATA | 0.201
98 | ATGGTAGA | 0.448
99 | AAATGTAG | 0.286
100 | ATTTAGTG | 0.0465

Row | Sequence | binding signal [E-score]
101 | GAAATGCA | -0.0957
102 | CCTAATCC | 0.0562
103 | CATAATAA | 0.281
104 | GAGGGAAC | -0.0649
105 | CAGCTCCA | -0.0439
106 | GTTATTAA | 0.22
107 | AATATATC | 0.424
108 | GGTCCTTA | 0.0575
109 | TCTAGTAA | 0.265
110 | GATAGAAC | 0.289
111 | TAATTATA | 0.386
112 | CATAGATA | 0.297
113 | ACGGGACT | 0.158
114 | ACAACTTG | 0.173
115 | ACTAAATC | 0.35
116 | AAAATATT | 0.327
117 | AAATACAG | 0.123
118 | GCTAGCTA | 0.119
119 | ATTTTGTA | 0.228
120 | CCCAACTA | 0.257
121 | ATTATTAG | 0.325
122 | ATAATATA | 0.435
123 | ACGGTAGT | 0.408
124 | TAGAATCA | 0.222
125 | ATAGTTAG | 0.35

Row | Sequence | binding signal [E-score]
126 | CTCGACGA | -0.162
127 | CTATACAA | 0.3
128 | AACACCCA | -0.114
129 | CAGCAGGA | -0.178
130 | AGTAAAAG | 0.267
131 | GTTAGCGA | 0.0595
132 | AGTAATAG | 0.355
133 | ATAAATTA | 0.259
134 | GTACATAA | 0.328
135 | CCTGGTTA | 0.0123
136 | TAATTCTA | 0.331
137 | GAATAGCC | -0.126
138 | GGTTCAAC | -0.0853
139 | AGTGATGA | 0.024
140 | CGTAGGTA | 0.336
141 | GATGCATA | 0.176
142 | CATACATG | 0.171
143 | AGTGTACA | 0.141
144 | ACCCGCTA | 0.0179
145 | TATAATAA | 0.374
146 | CAGTAAAA | 0.188
147 | CGATAGAA | 0.359
148 | GCATGTAC | 0.163
149 | AACATCAT | 0.00751
150 | CTGGTCAA | 0.00605

Row | Sequence | binding signal [E-score]
151 | CTCCTTGA | -0.109
152 | TAAACTAA | 0.234
153 | CGTTGTCA | 0.0104
154 | ATCTATAG | 0.295
155 | AGAGATAC | 0.166
156 | ATACGTAA | 0.371
157 | ACTTAAAG | -0.106
158 | ATACGACC | 0.00262
159 | CGATGTCA | -0.131
160 | AAAGTTCT | 0.145
161 | ATATTTAA | 0.338
162 | GACTCTCA | -0.0851
163 | AATATCTA | 0.343
164 | GAAGGCTA | -0.0559
165 | ACCCACGT | -0.188
166 | AATTTATG | 0.209
167 | GTATTATA | 0.388
168 | GTTATTTA | 0.273
169 | GATATCTA | 0.349
170 | GTCTATAA | 0.0588
171 | AGCGTTCC | -0.026
172 | ATGTACAG | 0.317
